The values that follow come from PubChem BioAssay.

SMILES strings stand for the structures. Calls of active or inactive are those of the source.

For experiment [1], the target named is Albumin (Bos taurus) (UniProt P02769). Briefly: compounds binding labelled BSA control protein – biochemical, small-molecule microarray, Alexa647 label, 635/667 nm fluorescence, artefact control for SMM control protein annotation, profiling panel (AID 1118).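 Note: score merges 667 nm emission intensity and signal-to-noise per printed compound spot.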 Conditions: BSA-A647 binding, fluorescence 635 nm, higher = more signal.
Sequence of Albumin (Bos taurus) (P02769 whole entry, looked up): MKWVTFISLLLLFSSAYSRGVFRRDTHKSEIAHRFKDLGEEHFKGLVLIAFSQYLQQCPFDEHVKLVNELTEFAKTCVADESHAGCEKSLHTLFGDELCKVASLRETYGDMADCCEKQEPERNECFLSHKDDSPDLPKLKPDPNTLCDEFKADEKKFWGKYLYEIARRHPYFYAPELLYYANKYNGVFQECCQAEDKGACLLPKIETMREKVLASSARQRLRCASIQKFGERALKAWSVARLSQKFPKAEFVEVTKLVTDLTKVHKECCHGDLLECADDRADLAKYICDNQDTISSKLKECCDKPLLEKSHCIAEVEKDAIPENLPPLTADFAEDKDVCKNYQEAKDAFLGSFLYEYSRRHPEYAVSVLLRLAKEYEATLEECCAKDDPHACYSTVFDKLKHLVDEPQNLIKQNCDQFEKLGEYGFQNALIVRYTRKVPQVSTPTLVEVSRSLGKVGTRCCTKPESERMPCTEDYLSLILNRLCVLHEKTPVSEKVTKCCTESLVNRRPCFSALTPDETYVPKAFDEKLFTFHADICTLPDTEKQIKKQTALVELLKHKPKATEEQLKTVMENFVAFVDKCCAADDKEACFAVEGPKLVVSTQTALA
Experiment [2] in a line: probe aXIP binding to arrayed compounds – biochemical, NeuroSMM set, 635/667 nm fluorescence, primary screen (AID 1119).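 Note: probe is the protein aXip251-270 applied at 1 µg/mL to compound-printed slides; binding of probe to printed compounds measured as 667 nm fluorescence plus signal to noise.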 As to conditions: small-molecule microarray, higher = more signal, called active from +8 up or from −8 down.
The nature of experiment [3]: probe aNOTCH3 binding on compound microarray – biochemical, small-molecule microarray, 635/667 nm fluorescence, primary screen (AID 1120).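 Note: probe is a biotin-tagged antibody raised against NOTCH3 rather than NOTCH3 protein; score merges spot fluorescence near 667 nm with spot signal to noise.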 As to conditions: higher = more signal.
Experiment [4] in a line: probe aNOTCH2 binding on compound microarray – biochemical, small-molecule microarray, 635/667 nm fluorescence, primary screen (AID 1121).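 Note: score merges feature fluorescence read at 667 nm with its signal to noise.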 Conditions: higher = more signal.
In experiment [5] the target is Carbonic anhydrase 2 (Homo sapiens) (UniProt P00918). Briefly: compounds binding carbonic anhydrase 2 – biochemical, small-molecule microarray, Alexa647-labelled CAII, profiling panel (AID 1122). As to conditions: CAII-A647 binding fluorescence, higher = more signal.
Experiment [6] is described as follows: COS7 lysate on small-molecule microarray, probe aHis, 635 nm (AID 1123).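 Note: z-score combines 667nm fluorescence intensity with signal-to-noise per printed compound spot.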 As to conditions: COS7 cell lysate, fluorescence, higher = more signal.
A short description of experiment [7]: probe aLAP1 signal on lysate-treated microarray – cell lysate, small-molecule microarray, COS7 lysate, primary screen (AID 1124).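 Note: lysate comes from COS7 cells expressing LAP1 and is applied at 0.3 µg/mL; score merges spot fluorescence near 667 nm with signal-to-noise over triplicate slides.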 Conditions: probe aLAP1, fluorescence, higher = more signal.
Experiment [8] relates to Sam68 (KHDRBS1). In words: compounds binding KHDRBS1 protein – biochemical, small-molecule microarray, 635 nm fluorescence, primary screen (AID 1125).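 Note: score merges 667 nm channel intensity with signal to noise over triplicate slides.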 Conditions: higher = more signal.
Experiment [9] relates to Chordin-like protein 2 (CHRDL2). Briefly: compounds binding chordin-like 2 – biochemical, small-molecule microarray, 635 nm fluorescence, primary screen (AID 1126).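 Note: printed compound slides probed with Chrdl2 protein at 4 µg/mL for 1 h at 4 C; score merges 667 nm emission intensity with signal to noise over three replicate slides.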 As to conditions: fluorescence 635 nm, higher = more signal.
Experiment [10] deals with Concanavalin-A (Canavalia ensiformis) (UniProt P02866). Briefly: compounds binding concanavalin A lectin – biochemical, small-molecule microarray, Alexa647 label, 635 nm, artefact control for SMM control protein annotation, primary screen (AID 1127).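 Note: z combines 667 nm emission intensity with signal-to-noise across three replicate slides.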 As to conditions: ConA-A647 binding fluorescence, higher = more signal.
Sequence of Concanavalin-A (Canavalia ensiformis) (P02866 whole entry, looked up): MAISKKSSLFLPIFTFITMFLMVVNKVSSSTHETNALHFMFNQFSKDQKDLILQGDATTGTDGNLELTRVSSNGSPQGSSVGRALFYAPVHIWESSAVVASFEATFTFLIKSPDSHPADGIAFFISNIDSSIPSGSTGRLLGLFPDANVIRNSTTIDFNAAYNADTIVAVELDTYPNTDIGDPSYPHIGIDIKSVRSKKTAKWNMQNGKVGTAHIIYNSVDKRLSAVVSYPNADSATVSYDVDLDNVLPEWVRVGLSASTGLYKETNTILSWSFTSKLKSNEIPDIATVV

Take `COc1c(C)cc(-c2cc3c(c(-c4ccc(Oc5ccccc5)cc4)n2)[Si](C(C)C)(C(C)C)OC3)cc1C`: the composite z-score was -0.237 in experiment [1]; 0.0208 in experiment [3]; 0.0016 in experiment [4]; -0.229 in experiment [5]; -0.202 in experiment [6]; 0.151 in experiment [7]. The figures for the composite z-score in experiment [8], in [9] and in experiment [10] were -1.07, -0.206 and -0.52, respectively. Further, the composite Z-score in [2] is -0.591 (inactive).

With `O=C(CS)NCCCCCCNC(=O)[C@H]1C[C@H]2C(=O)N3CCC[C@H]3C(=O)N2[C@H]1c1cccc(OCCO)c1`, the composite z-score was 0.0023 in [1]; 0.0242 in experiment [3]; -0.105 in experiment [4]; 0.528 in experiment [5]; 2.51 in experiment [6]; 0.407 in experiment [7]. The composite z-score in experiment [8] stood at 1.29; in experiment [9] it was 0.97; in [10], 1.02. Moreover, in experiment [2], the composite Z-score was -0.254 (inactive).

As to `C[N+](C)(C)CCCCCCNC(=O)[C@H]1C[C@H]2C(=O)N3CCC[C@H]3C(=O)N2[C@H]1c1ccc(O)cc1`, the composite z-score in experiment [1] was -0.608; in experiment [3], 0.0039; in experiment [4], -0.107; in experiment [5], 0.5; in experiment [6], 1.73; in experiment [7], -0.379. Also, the figures for the composite z-score in experiment [8], in experiment [9] and in experiment [10] were 0.485, 0.472 and 0.709, respectively. For the same compound, the composite Z-score in [2] was 0.287 (inactive).

As to `C=CC[C@@]1(C(=O)N2CCOCC2)N=C(c2ccc(OCCCO)cc2)O[C@@H]1c1ccccc1N=[N+]=[N-]`, the composite z-score in experiment [1] was 0.872; in experiment [3] it was 0.364; in experiment [4], 0.0753; in experiment [5], 0.419; in [6], 2.43; in [7], 1. Also, the composite z-score is 1.29 in [8], -0.142 in [9] and 1.09 in experiment [10]. Moreover, in experiment [2], the composite Z-score is -0.885 (inactive).

On to `N#Cc1ccc(NN2C(C(O)c3ccc([N+](=O)[O-])cc3)C=CC3C(=O)N(c4ccccc4)C(=O)C32)cc1` (stereo not given), for which the composite z-score in experiment [1] came to 0.552; in experiment [3], 0.0847; in experiment [4], 0.181; in experiment [5], 0.758; in experiment [6] it was 2.75; in experiment [7], 0.833. Besides, the figures for the composite z-score in [8], in experiment [9] and in experiment [10] were 1.3, 0.0881 and 0.647, respectively. Moreover, in [2], the composite Z-score was 0.156 (inactive).

Regarding `C=C(CCCC)C(=O)CC[C@H](OC(=O)c1cccnc1)c1cccc(OCCO)c1`, the composite z-score in experiment [1] is -0.39; in [3] it was -0.0242; in experiment [4], -0.14; in [5] it was 0.771; in experiment [6], -0.112; in experiment [7], 0.0948. Besides, the composite z-score is 0.269 in experiment [8], 0.225 in [9] and -0.106 in experiment [10]. Besides, the composite Z-score in [2] was 0.087 (inactive).

Regarding `CC(C)N1C(=O)c2ccccc2[C@@H](C(=O)NCCCN(C)C)[C@@H]1c1ccc(CO)cc1`, the composite z-score in [1] was 0.955; in [3] it was -0.15; in experiment [4] it was 0.0364; in [5], 0.901; in [6] it was 0.82; in experiment [7], 0.0206. Further, the composite z-score in experiment [8] was 0.297; in [9], -1.91; in experiment [10] it was 0.289. Also, in [2], the composite Z-score was -0.109 (inactive).

`O=C(O)[C@@]1(Cc2ccccc2)N=C(c2ccc(OCCCO)cc2)O[C@H]1c1ccccc1`: the composite z-score in experiment [1] is 0.32; in [3] it was -0.0932; in [4], -0.147; in experiment [5] it was 0.529; in experiment [6], 1.29; in [7], -0.183. The composite z-score in experiment [8] is 0.499; in [9] it was -1.15; in experiment [10] it was 0.649. In addition, the composite Z-score in experiment [2] was -0.419 (inactive).

For `CN1C(=O)C2C=CC(C(O)c3ccccn3)N(Nc3ccccc3)C2C1=O` (stereo not given), the composite z-score in experiment [1] is -0.0756; in [3] it was 0.0711; in experiment [4] it was -0.14; in [5], 0.727; in [6], 0.446; in experiment [7] it was 0.456. Also, the composite z-score in experiment [8] is 0.656; in experiment [9], 0.288; in [10], 0.37. For the same compound, the composite Z-score in experiment [2] is 0.0956 (inactive).

For the compound `CC(C)CNC(=O)[C@@]1(c2ccc([N+](=O)[O-])cc2)CC(=O)N(CC23CC4CC(CC(C4)C2)C3)[C@@H]1c1ccc(CO)cc1`, the composite z-score was 0.152 in experiment [1]; 0.157 in experiment [3]; 0.014 in experiment [4]; 0.523 in experiment [5]; 1.42 in experiment [6]; 1.15 in experiment [7]. The composite z-score is 1.04 in experiment [8], 0.201 in experiment [9] and 0.73 in experiment [10]. For the same compound, the composite Z-score in [2] is 0.0585 (inactive).

In the case of `C=C(CCCC)/C(=C/C[C@H](OC(C)=O)c1ccc(CO)o1)c1cnc2ccccc2c1`, the composite z-score in experiment [1] was 0.475; in experiment [3], 0.0282; in [4], -0.14; in [5], 0.73; in [6] it was 0.612; in experiment [7], -0.193. The composite z-score was 1.05 in [8], 0.968 in experiment [9] and 0.931 in experiment [10]. Moreover, the composite Z-score in [2] was -1.16 (inactive).

As for `CCC[C@@H]1C=C(C(=O)O)[C@H](c2ccc(C)cc2)N1S(=O)(=O)c1ccc(C)cc1`, the composite z-score in experiment [1] came out at 0.972; in experiment [3], 0.195; in experiment [4], 0.0029; in experiment [5], 0.799; in experiment [6], 2.71; in experiment [7], 0.738. For the same compound, the results for the composite z-score in experiment [8], in experiment [9] and in [10] were 1.33, -0.802 and 0.757, respectively. Besides, the composite Z-score in experiment [2] was 0.102 (inactive).

Regarding `O=C1[C@]2(CO)C=C(Br)[C@@H](C[C@@H]2c2ccccc2)[C@@]12CO2`, the composite z-score in [1] was -0.102; in experiment [3], -0.0763; in experiment [4], -0.16; in experiment [5], 0.129; in experiment [6], -0.307; in experiment [7], -0.139. Besides, the results for the composite z-score in experiment [8], in [9] and in experiment [10] were -0.566, 0.0616 and 0.195, respectively. Also, the composite Z-score in [2] is 0.689 (inactive).

Consider `CN(C)CCCNC(=O)[C@@]1(Cc2ccccc2I)c2ccccc2C(=O)N(Cc2ccccc2C(F)(F)F)[C@H]1c1ccc(CO)cc1`, for which the composite z-score in [1] was -0.212; in experiment [3], -0.286; in experiment [4], -0.146; in experiment [5] it was 0.662; in experiment [6] it was 2.4; in experiment [7], 0.557. Besides, the results for the composite z-score in experiment [8], in experiment [9] and in experiment [10] were 1.02, -1.07 and -0.17, respectively. Also, the composite Z-score in experiment [2] was 0.179 (inactive).

For the compound `CC(C)NC(=O)[C@@H]1c2ccccc2C(=O)N(Cc2ccccc2Cl)[C@H]1c1ccc(CO)cc1`, the composite z-score in [1] was 0.07; in [3] it was -0.205; in [4], -0.121; in experiment [5] it was 0.651; in [6], 1.29; in [7] it was 0.661. The figures for the composite z-score in experiment [8], in experiment [9] and in experiment [10] were 1.03, -0.296 and -0.0903, respectively. Moreover, the composite Z-score in experiment [2] is 0.757 (inactive).

On to `CC(=O)C1=CCC(c2ccccc2)N(S(=O)(=O)c2ccc(C)cc2)C1` (stereo not given), for which the composite z-score was 0.632 in [1]; 0.101 in experiment [3]; -0.0439 in experiment [4]; 0.66 in [5]; 2.5 in experiment [6]; 0.763 in [7]. Moreover, the composite z-score in experiment [8] stood at 0.579; in experiment [9], 0.725; in [10], 0.789. In experiment [2], the composite Z-score is -0.685 (inactive).
